In PubChem BioAssay (Tox21):
Calls of active or inactive are those of the source. A call without a number means that no potency is given here. Calls follow the shape of the dose curve; as a rule, active = well fitted activation curve with a large enough effect in the repeat runs; inconclusive = weak or mixed curves; inactive = flat fitted curve, though single readings scatter.

Biological target: KiSS-1 receptor (Homo sapiens) (UniProt Q969F8)
Assay: Human kisspeptin (KISS1R) small molecule agonists, calcium flux assay in KISS1R-HEK293 cells (AID 1920064)
Conditions: KISS1R-HEK293, calcium flux fluorescence, agonist; series mostly up to 76.8 µM
Excerpt: National Center for Advancing Translational Sciences [NCATS]
Division of Preclinical Innovation [DPI]
U.S. Environmental Protection Agency [EPA]
National Institutes of Environmental Health Sciences [NIEHS]
National Toxicology Program [NTP]
U.S. Food and Drug Administration [FDA]
Kisspeptin and its receptor KISS1R play key roles in mammalian reproduction due to their involvement in the onset of puberty and control of the hypothalamic-pituitary-gonadal axis such as regulates GnRH release from the hypothalamus. The kisspeptin/KISS1R system also plays a direct role in peripheral organs (including the ovary, testis, uterus, and placenta) and is implicated in reproductive diseases such as miscarriage and polycystic ovary syndrome (PCOS). Abnormal KISS1R activity is associated with abnormal puberty, infertility, endometriosis, and hormone-dependent tumors. The KISS1 receptor (KISS1R, also called GPR54), a G-protein-coupled receptor (GPCR), acts (through phospholipase C) to increase intracellular inositol trisphosphate and then release intracellular calcium stores. Cell-based KISS1R-HEK293 assay is using HEK293 cells that have been genetically engineered to express the human KISS1R, which activity can be measured by calcium signaling. A compound/drug can activate (agonist) KISS1R that can be monitored by levels of intracellular calcium.
KISS1R-HEK293 cells developed by Codex Corp contain human KISS1R gene, which was stably integrated into HEK 293 cells. The compound activation can be detected by fluorescence intensity via calcium flux assay. This cell line has been used to screen the Tox21 10K compound library to identify agonists of KISS1R.
KISS1R-Hek293 cells were dispensed at 1500 cells/4uL/well in 1536-well black wall/clear bottom plates using a multidrop dispenser. After the assay plates were incubated at a 37 C/5% CO2 incubator for 18 hours, 4 microL of Calcium Dye Solution was added to each well. The plates were incubated at 37 C for 1 hour. And then 23 nL of compounds dissolved in DMSO, positive controls, or DMSO only was transferred to the assay plate by a pin tool station. The fluorescence intensity in the plates was measured using FDSS 7000EX kinetic plate reader with a filter set of Ex/Em=480/540 for 3 min at 1 sec intervals. Each test compound was measured at 15 concentrations and in triplicates.

Sequence of KiSS-1 receptor (Homo sapiens) (Q969F8 whole entry, looked up): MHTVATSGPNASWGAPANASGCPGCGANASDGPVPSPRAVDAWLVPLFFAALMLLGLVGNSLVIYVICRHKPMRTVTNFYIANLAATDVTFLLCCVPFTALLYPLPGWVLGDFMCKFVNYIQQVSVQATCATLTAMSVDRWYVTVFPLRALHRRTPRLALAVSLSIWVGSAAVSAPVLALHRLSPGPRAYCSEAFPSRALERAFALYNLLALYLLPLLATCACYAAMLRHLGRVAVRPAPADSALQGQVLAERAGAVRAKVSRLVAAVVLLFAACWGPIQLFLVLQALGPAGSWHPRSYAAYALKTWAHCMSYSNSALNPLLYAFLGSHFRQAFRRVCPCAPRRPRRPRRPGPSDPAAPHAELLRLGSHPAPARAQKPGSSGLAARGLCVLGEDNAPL

Row | SMILES | Potency
1 | Cc1cc(C)c(C(=O)O)c(C)c1 | inactive
2 | COc1cc(S(N)(=O)=O)cc(C(=O)O)c1OC | inactive
3 | C=CCCC(=O)/C=C/C1C(C)=CCCC1(C)C (stereo not given) | inactive
4 | CC(=O)O[C@H](CC(=O)[O-])C[N+](C)(C)C | inactive
5 | COc1cc(CCC(C)=O)ccc1O | inactive
6 | CC(=O)CC(=O)Nc1ccccc1C | inactive
7 | O=C(CCS)OCC(COC(=O)CCS)(COC(=O)CCS)COC(=O)CCS | inactive
8 | N[C@@H](CCC(=O)Nc1ccc([N+](=O)[O-])cc1)C(=O)O | inactive
9 | CCCCCCCCCCCCCCC(=O)O | inactive
10 | CCC(C)c1ccccc1 (stereo not given) | inactive
11 | CC(C)C(=O)C(C)C | inactive
12 | NS(=O)(=O)c1ccc(NC(=O)CCC(=O)O)cc1 | inactive
13 | Cc1ccc(C(=O)c2cc(O)c(O)c([N+](=O)[O-])c2)cc1 | inactive
14 | O=C1CC2CC1C1CCCC21 (stereo not given) | inactive
15 | CCCCOC(=O)C(C)OC(=O)CCC (stereo not given) | inactive
16 | O=C1C(O)=C(O)C(=O)C(O)=C1O | inactive
17 | CC1(C)C(C=C(Cl)Cl)C1C(=O)OCc1cccc(Oc2ccccc2)c1 (stereo not given) | inactive
18 | CC(CO)c1ccccc1 (stereo not given) | inactive
19 | Cc1ccc(/C(=C\CN2CCCC2)c2ccccn2)cc1 | inactive
20 | CCOC(=O)c1ccc(N)cc1 | inactive

Row | SMILES | Potency
21 | C=CC(C)(O)CC/C=C(\C)CCC=C(C)C (stereo not given) | inactive
22 | C=CC(=O)OCCCCCCCC | inactive
23 | CC(=O)OCCC1CCCCC1 | inactive
24 | OC1(c2ccc(Cl)cc2)CCNCC1 | inactive
25 | c1cnccn1 | inactive
26 | OCc1c2ccccc2cc2ccccc12 | inactive
27 | Cc1ccc(S(=O)(=O)NC2CCCCC2)cc1 | inactive
28 | CC1(C)C(O)C(C)(C)C1O (stereo not given) | inactive
29 | CC(C)(C)c1ccc(C(=O)CCCCl)cc1 | inactive
30 | CCCCCCCO | inactive
31 | COc1cc(C(=S)N2CCOCC2)cc(OC)c1OC | inactive
32 | C/C=C/CO | inactive
33 | Oc1ccc(OCc2ccccc2)cc1 | inactive
34 | CCC(=O)OC | inactive
35 | CCC(C)(C)C1CCCCC1OC(C)=O (stereo not given) | inactive
36 | CC(C)CCCCCCCCCCCCCCC(=O)O | inactive
37 | CC1=C(C=O)C(C)(C)CC=C1 | inactive
38 | CCOCCOCC | inactive
39 | CN(C)c1cc(NC(=O)CNC(C)(C)C)c(O)c2c1C[C@H]1C[C@H]3[C@H](N(C)C)C(=O)C(C(N)=O)=C(O)[C@@]3(O)C(=O)C1=C2O | inactive
40 | COc1cc(Cl)ccc1Cl | inactive
